# Records with an inconclusive call do not appear. Where a call stands in place of a potency, no number is given. Activity calls are given as the source filed them. Unless noted, calls come from the whole dose curve; as a rule, active = well fitted curve in the direction sought with a large enough effect in the repeat runs; inconclusive = weak or mixed curves; inactive = no such curve, though single readings can be large; an effect the other way counts as inactive or inconclusive.
# What was measured:
# [1] = target: Peroxisome proliferator-activated receptor delta (Homo sapiens) (UniProt Q03181); experiment: qHTS assay to identify small molecule agonists of the peroxisome proliferator-activated receptor delta (PPARd) signaling pathway (AID 743212; calls by dose curve)
# Chain of Peroxisome proliferator-activated receptor delta (Homo sapiens) (Q03181 whole entry, looked up): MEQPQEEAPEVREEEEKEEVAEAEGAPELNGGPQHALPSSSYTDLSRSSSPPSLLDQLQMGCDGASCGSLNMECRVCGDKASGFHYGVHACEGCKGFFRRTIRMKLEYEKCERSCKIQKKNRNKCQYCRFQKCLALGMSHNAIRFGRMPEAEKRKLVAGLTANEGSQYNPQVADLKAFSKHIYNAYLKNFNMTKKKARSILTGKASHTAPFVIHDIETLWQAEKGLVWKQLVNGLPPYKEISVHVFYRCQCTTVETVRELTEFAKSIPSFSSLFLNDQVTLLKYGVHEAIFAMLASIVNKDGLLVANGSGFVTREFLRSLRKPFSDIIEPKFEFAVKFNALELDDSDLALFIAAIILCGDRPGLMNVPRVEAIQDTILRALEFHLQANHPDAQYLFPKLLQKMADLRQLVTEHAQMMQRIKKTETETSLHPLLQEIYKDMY
# Summary of the method: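 HEK293H UAS-bla reporter cells, human PPARd system; compounds delivered in DMSO after 5 h plating, then at 37 C. Beta-lactamase FRET read, 2 h RT substrate step.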
# [2] = qHTS assay to identify small molecule antagonists of the peroxisome proliferator-activated receptor delta (PPARd) signaling pathway - cell viability counter screen (AID 743213); note: nearly all actives have a fitted effect of over 50% in size
# Summary of the method: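 HEK293H cells with the PPARd UAS-bla reporter, co-treated 17 h at 37 C with compounds and L165041 (300 nM final), were lysed with CellTiter-Glo. Luminescence indicated viable cell content.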
# [3] = target: Peroxisome proliferator-activated receptor delta (Homo sapiens) (UniProt Q03181); experiment: qHTS assay to identify small molecule antagonists of the peroxisome proliferator-activated receptor delta (PPARd) signaling pathway (AID 743215; active = well fitted inhibition curve with a large enough effect in the signal ratio in the repeat runs, not every such curve was filed as active; the % refers to the signal ratio;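 note: cells stimulated with agonist L165041 at 300 nM final during compound exposure; series mostly up to about 62 µM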)
# Summary of the method: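 PPARd-bla HEK293H cells (UAS-bla reporter) preincubated 5 h, then given compound plus 300 nM final L165041 agonist for 17 h at 37 C. Beta-lactamase activity read by LiveBLAzer B/G FRET substrate fluorescence after 2 h at room temperature.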
# [4] = target: Bile acid receptor (Homo sapiens) (UniProt Q96RI1); experiment: qHTS assay to identify small molecule antagonists of the farnesoid-X-receptor (FXR) signaling pathway (AID 743217; active = well fitted inhibition curve with a large enough effect in the signal ratio in the repeat runs, not every such curve was filed as active; the % refers to the signal ratio)
# Chain of Bile acid receptor (Homo sapiens) (Q96RI1 whole entry, looked up): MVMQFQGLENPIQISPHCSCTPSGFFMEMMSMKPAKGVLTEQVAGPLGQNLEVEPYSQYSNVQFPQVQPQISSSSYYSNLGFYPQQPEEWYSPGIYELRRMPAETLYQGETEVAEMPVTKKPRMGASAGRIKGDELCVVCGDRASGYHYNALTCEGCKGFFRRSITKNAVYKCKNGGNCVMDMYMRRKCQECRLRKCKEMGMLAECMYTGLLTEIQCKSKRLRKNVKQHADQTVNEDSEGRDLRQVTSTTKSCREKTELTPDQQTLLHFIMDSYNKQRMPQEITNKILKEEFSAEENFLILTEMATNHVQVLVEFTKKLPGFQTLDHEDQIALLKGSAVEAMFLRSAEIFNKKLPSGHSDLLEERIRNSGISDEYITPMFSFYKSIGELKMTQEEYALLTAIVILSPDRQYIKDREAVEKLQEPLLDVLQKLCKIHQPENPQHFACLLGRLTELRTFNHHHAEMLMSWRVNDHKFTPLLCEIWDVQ
# Summary of the method: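 FXR-UAS-bla HEK 293T cells (beta-lactamase reporter) given compound plus chenodeoxycholic acid (50 uM final), 16 h at 37C. LiveBLAzer B/G FRET substrate added for 2 h at room temperature; fluorescence read.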
# [5] = qHTS assay to identify small molecule agonists of the farnesoid-X-receptor (FXR) signaling pathway - cell viability counter screen (AID 743218); note: nearly all actives have a fitted effect of over 45% in size; note: potency is the fitted concentration of half-maximal effect
# Summary of the method: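 FXR-UAS-bla HEK 293T cells exposed to compounds for 16 h at 37C. Cytotoxicity read in the same wells by CellTiter-Glo luminescence after 30 min at room temperature, following the beta-lactamase FRET read.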
# [6] = target: Bile acid receptor (Homo sapiens) (UniProt Q96RI1); experiment: qHTS assay to identify small molecule agonists of the farnesoid-X-receptor (FXR) signaling pathway (AID 743220; active = well fitted activation curve with a large enough effect in the signal ratio in the repeat runs, not every such curve was filed as active; the % refers to the signal ratio)
# Summary of the method: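 Beta-lactamase reporter under UAS control in GeneBLAzer FXR HEK 293T cells (5000/well) measured with LiveBLAzer FRET substrate after 2 h at room temperature. Compound exposure lasted 16 h at 37C.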
# [7] = qHTS assay to identify small molecule antagonists of the farnesoid-X-receptor (FXR) signaling pathway - cell viability counter screen (AID 743221; active = well fitted cell-killing curve with a large enough effect in the repeat runs, not every such curve was filed as active; note: nearly all actives have a fitted effect of over 50% in size)
# Summary of the method: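 Quantitative HTS of the Tox21 10K library run in parallel with the beta-lactamase reporter read. HEK 293T cells carrying a UAS-driven bla reporter got compound and 50 uM CDCA (final) for 16 h; ATP-based luminescence followed.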
# [8] = target: Vitamin D3 receptor (Homo sapiens) (UniProt P11473); experiment: qHTS assay to identify small molecule agonists of the vitamin D receptor (VDR) signaling pathway (AID 743222; calls by dose curve)
# Chain of Vitamin D3 receptor (Homo sapiens) (P11473 whole entry, looked up): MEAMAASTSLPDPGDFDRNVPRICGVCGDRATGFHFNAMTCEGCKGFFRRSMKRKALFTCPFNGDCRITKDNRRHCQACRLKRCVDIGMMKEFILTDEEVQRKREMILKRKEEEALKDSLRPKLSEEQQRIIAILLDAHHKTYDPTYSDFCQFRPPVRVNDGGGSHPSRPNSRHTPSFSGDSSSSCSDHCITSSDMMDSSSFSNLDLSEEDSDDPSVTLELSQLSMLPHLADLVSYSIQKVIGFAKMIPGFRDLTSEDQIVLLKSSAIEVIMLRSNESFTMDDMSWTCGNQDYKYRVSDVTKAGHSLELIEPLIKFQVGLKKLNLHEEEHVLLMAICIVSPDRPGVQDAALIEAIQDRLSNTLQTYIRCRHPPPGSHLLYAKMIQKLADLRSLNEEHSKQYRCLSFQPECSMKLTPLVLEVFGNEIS
# Summary of the method: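 VDR-bla cells plated 4 h at 37 C, then exposed to compounds for 16 h at 37 C. Beta-lactamase reporter activity measured by fluorescence after 2 h room-temperature loading with LiveBLAzer B/G FRET substrate.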
# [9] = target: Vitamin D3 receptor (Homo sapiens) (UniProt P11473); experiment: qHTS assay to identify small molecule antagonists of the vitamin D receptor (VDR) signaling pathway (AID 743223; active = well fitted inhibition curve with a large enough effect in the signal ratio in the repeat runs, not every such curve was filed as active; the % refers to the signal ratio)
# Summary of the method: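 Fluorescence from LiveBLAzer B/G FRET substrate, read after 2 h at room temperature, reflects beta-lactamase reporter activity in VDR-bla cells treated 16 h at 37C with compounds and agonist 1alpha,25-dihydroxyvitamin D3 (3 nM final).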
# [10] = qHTS assay to identify small molecule agonists of the vitamin D receptor (VDR) signaling pathway - cell viability counter screen (AID 743224); note: series mostly up to about 63 µM; nearly all actives have a fitted effect of over 50% in size
# Summary of the method: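 VDR-bla cells, 4 h after plating, exposed to compounds for 16 h at 37C; viability then read in the same wells as CellTiter-Glo luminescence after 30 min at room temperature, following the bla FRET read.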
# [11] = qHTS assay to identify small molecule antagonists of the vitamin D receptor (VDR) signaling pathway - cell viability counter screen (AID 743225); note: nearly all actives have a fitted effect of over 50% in size
# Summary of the method: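 Cells (VDR-UAS-bla HEK 293T) are plated, rested 4 h at 37C, dosed with compound and 3 nM final 1-alpha,25-dihydroxy vitamin D3, and incubated 16 h. Viability is taken from CellTiter-Glo luminescence in the reporter wells.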
# [12] = qHTS assay to identify small molecule agonists of the NFkB signaling pathway (AID 1159509; active = well fitted curve in the direction sought with a large enough effect in the signal ratio in the repeat runs, not every such curve was filed as active; the % refers to the signal ratio; note: series mostly up to about 61 µM)
# Summary of the method: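 NFkB-bla ME-180 cells with a beta-lactamase reporter under an NF-kB response element were plated overnight, treated with compounds in DMSO for 5 hr at 37 C, then loaded with FRET substrate for 1.5 hr at room temperature.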
# [13] = qHTS assay to identify small molecule agonists of the NFkB signaling pathway - cell viability counter screen (AID 1159515; calls by dose curve; note: series mostly up to about 61 µM; nearly all actives have a fitted effect of over 55% in size)
# Summary of the method: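 NFkB-bla ME-180 cells, 2,000/well, plated overnight at 37 C; compound added for 5 hr at 37 C. Viability read in the same wells as the bla reporter, by CellTiter-Glo luminescence after 30 min at room temperature.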
# [14] = qHTS assay to identify small molecule agonists of the endoplasmic reticulum stress response signaling pathway (AID 1159516; active = well fitted activation curve with a large enough effect in the signal ratio in the repeat runs, not every such curve was filed as active; the % refers to the signal ratio)
# Summary of the method: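 CellSensor ESRE-bla HeLa cells, 1,500 per well, plated overnight, then exposed to compounds for 5 hr at 37 C. Beta-lactamase reporter read with LiveBLAzer B/G FRET substrate after 2 hr at room temperature, 405 nm excitation, 460 and 530 nm emission.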
# [15] = qHTS assay to identify small molecule agonists of the endoplasmic reticulum stress response signaling pathway - cell viability counter screen (AID 1159517; calls by dose curve)
# Summary of the method: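 Cells, HeLa ESRE-bla; density, 1,500/well; dosing, 5 hr at 37 C, 5% CO2; readout, CellTiter-Glo luminescence after 30 min RT.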
# [16] = qHTS assay to identify small molecule antagonists of the retinoid-related orphan receptor gamma (ROR-gamma) signaling pathway - cell viability counter screen (AID 1159520); note: nearly all actives have a fitted effect of over 50% in size
# Summary of the method: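 Cytotoxicity was read from cellular ATP (CellTiter-Glo luminescence) after 16 hr at 37 C with 1 uM doxycycline induction. The inducer was added 2 hr after compound transfer to Tet-on ROR gamma CHO cells.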
# [17] = target: Nuclear receptor ROR-gamma (Homo sapiens) (UniProt P51449); experiment: qHTS assay to identify small molecule antagonists of the retinoid-related orphan receptor gamma (ROR-gamma) signaling pathway (AID 1159521; note: nearly all actives have a fitted effect of over 50% in size; note: potency is the fitted concentration of half-maximal effect)
# Summary of the method: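 RORγ antagonism is scored from reduced reporter luminescence in Tet-on CHO cells. Induction used 1 uM final doxycycline hyclate for 16 h at 37 C, following a 2 h compound exposure.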
# [18] = qHTS assay to identify small molecule agonists of the AP-1 signaling pathway - cell viability counter screen (AID 1159525; calls by dose curve; note: nearly all actives have a fitted effect of over 55% in size)
# Summary of the method: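 Luminescent ATP readout (Cell Titer Glo, 30 min RT), normalised to DMSO and tetra n-octyl ammonium bromide controls. Cells were ME-180 AP-1-bla in 0.5% dialyzed FBS Opti-MEM, with a 5 h, 37 °C compound exposure.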
# [19] = qHTS assay to identify small molecule agonists of the AP-1 signaling pathway (AID 1159526; calls by dose curve)
# [20] = qHTS assay to identify small molecule agonists of the peroxisome proliferator-activated receptor delta (PPARd) signaling pathway - cell viability counter screen (AID 743211); note: nearly all actives have a fitted effect of over 55% in size
# Summary of the method: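 Viability of GeneBLAzer PPARd UAS-bla HEK293H cells was assessed after 17 h compound incubation at 37C, using CellTiter-Glo reagent added after the reporter read and luminescence recorded 30 min later.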
Structure (SMILES),outcome [1],outcome [2],outcome [3],Potency [4],Potency [5],outcome [6],outcome [7],outcome [8],outcome [9],Potency [10],outcome [11],outcome [12],outcome [13],outcome [14],Potency [15],Potency [16],Potency [17],Potency [18],outcome [19],Potency [20]
CCNc1nc(NC(C)C)nc(OC)n1,inactive,inactive,inactive,inactive,inactive,inactive,inactive,inactive,inactive,inactive,inactive,inactive,inactive,inactive,inactive,inactive,inactive,inactive,inactive,
CC(C(=O)c1ccccc1)N(C)C (stereo not given),inactive,,inactive,,inactive,,inactive,,,inactive,,inactive,inactive,inactive,inactive,inactive,inactive,inactive,inactive,inactive
COc1cc(OC)nc(Sc2cccc(Cl)c2C(=O)O)n1,,inactive,,,inactive,,inactive,inactive,inactive,inactive,,inactive,inactive,inactive,inactive,inactive,inactive,inactive,inactive,inactive
CN1CCN(C(=O)O[C@H]2c3nccnc3C(=O)N2c2ccc(Cl)cn2)CC1,,inactive,,inactive,inactive,inactive,inactive,inactive,inactive,,inactive,inactive,inactive,inactive,inactive,inactive,inactive,inactive,inactive,inactive
CCCSP(=O)(OCC)Oc1ccc(Br)cc1Cl (stereo not given),inactive,,inactive,,,inactive,inactive,inactive,inactive,,inactive,inactive,inactive,inactive,inactive,inactive,inactive,inactive,inactive,inactive
[Cl][Sn]([Cl])([Cl])[Cl],inactive,inactive,,,,,inactive,inactive,,inactive,inactive,inactive,inactive,inactive,inactive,inactive,inactive,inactive,inactive,inactive
N#Cc1c(Cl)cccc1Cl,inactive,inactive,inactive,,,,inactive,,,inactive,inactive,inactive,inactive,inactive,inactive,inactive,inactive,inactive,inactive,inactive
CC(C=O)Cc1ccc2c(c1)OCO2 (stereo not given),inactive,inactive,inactive,inactive,inactive,inactive,inactive,inactive,,inactive,inactive,inactive,inactive,inactive,inactive,inactive,inactive,inactive,,inactive
O=C1OC(CCN2CCCCC2)OC1(c1ccccc1)c1ccccc1 (stereo not given),,inactive,,inactive,inactive,,inactive,inactive,inactive,inactive,inactive,inactive,inactive,inactive,inactive,inactive,inactive,inactive,,inactive
O=C(O)C(Br)CBr (stereo not given),,inactive,inactive,,inactive,,inactive,,,inactive,inactive,inactive,inactive,inactive,inactive,inactive,inactive,inactive,,inactive
CN/C(=N\[N+](=O)[O-])NCC1CCOC1 (stereo not given),,inactive,,inactive,,inactive,inactive,inactive,inactive,inactive,inactive,inactive,inactive,inactive,inactive,inactive,inactive,inactive,inactive,
CCS(=O)(=O)CCSP(=O)(OC)OC,inactive,inactive,inactive,,inactive,,inactive,inactive,,inactive,inactive,inactive,inactive,inactive,inactive,inactive,inactive,inactive,inactive,
CCCSP(=S)(OCC)Oc1ccc(Cl)cc1Cl (stereo not given),inactive,inactive,inactive,,,,inactive,inactive,inactive,,inactive,inactive,inactive,inactive,inactive,inactive,inactive,inactive,,
CNNC,,inactive,,inactive,,inactive,inactive,inactive,,inactive,inactive,inactive,inactive,inactive,inactive,inactive,inactive,inactive,,inactive
CCCSC(=O)N(CCC)CCC,inactive,inactive,inactive,,,,inactive,inactive,,inactive,inactive,inactive,inactive,inactive,inactive,inactive,inactive,inactive,inactive,
CC(Oc1ccc(Oc2ncc(C(F)(F)F)cc2Cl)cc1)C(=O)O (stereo not given),,inactive,inactive,,21.9 µM (active),,,inactive,inactive,inactive,inactive,inactive,inactive,inactive,inactive,inactive,27.3 µM (active),inactive,inactive,

# Reference: PubChem BioAssay (Tox21)
